The values below come from PubChem BioAssay.

A short description of experiment [1]: sensitizers of A549 cells to miR-34 induction, primary screen, imaging, A549 dox-inducible miR-34, nuclei and caspase counts (AID 1347080). As to conditions: A549 miR-34 inducible, Hoechst nuclei count, 48 h.
Experiment [2] is described as follows: phospholipid biosynthesis inhibitors in animal cells, primary screen, cell-based, LOPAC library, screen 4 (AID 1347384; call rule not given here). As to conditions: phospholipid biosynthesis inhibition screen, at 10 µM.
Experiment [3] deals with NAD(+) hydrolase SARM1 (Homo sapiens) (UniProt Q6SZW1). Kind of experiment: SARM1 TIR NADase inhibitors, cell lysate, NAD-Glo luminescence (AID 1508614;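 active = compound whose remaining NAD level is above about 45 nM, limit read from the data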;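 also: higher remaining NAD means stronger inhibition of SARM1 NADase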). As to conditions: SAM-TIR HEK293T lysate NADase, at 1 µM, stronger effect = higher value.
Sequence of NAD(+) hydrolase SARM1 (Homo sapiens) (Q6SZW1 whole entry, looked up): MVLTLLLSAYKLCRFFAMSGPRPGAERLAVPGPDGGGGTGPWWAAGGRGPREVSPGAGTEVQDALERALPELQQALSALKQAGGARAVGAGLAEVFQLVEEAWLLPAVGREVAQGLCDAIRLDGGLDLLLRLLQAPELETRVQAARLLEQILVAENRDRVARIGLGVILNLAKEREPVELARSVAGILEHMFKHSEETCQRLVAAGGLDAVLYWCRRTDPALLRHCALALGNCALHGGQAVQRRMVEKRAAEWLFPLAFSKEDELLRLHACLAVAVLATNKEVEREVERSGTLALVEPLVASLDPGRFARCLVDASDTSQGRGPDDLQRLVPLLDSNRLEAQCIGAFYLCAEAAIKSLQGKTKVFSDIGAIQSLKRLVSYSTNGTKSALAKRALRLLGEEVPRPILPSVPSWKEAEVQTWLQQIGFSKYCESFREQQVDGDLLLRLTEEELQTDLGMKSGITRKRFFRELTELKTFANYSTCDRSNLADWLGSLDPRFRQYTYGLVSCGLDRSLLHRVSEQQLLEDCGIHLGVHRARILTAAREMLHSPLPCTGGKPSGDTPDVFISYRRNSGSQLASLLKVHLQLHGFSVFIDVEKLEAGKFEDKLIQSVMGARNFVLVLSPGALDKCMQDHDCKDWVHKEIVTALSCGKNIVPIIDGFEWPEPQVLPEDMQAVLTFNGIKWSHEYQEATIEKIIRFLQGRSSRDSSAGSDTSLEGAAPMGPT
Experiment [4] can be described thus: viability rescue of complex I mutant cybrids, primary screen, cell-based, galactose medium, ATP luminescence (AID 1645843;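 active = z-score of at least 1.8 in each of two replicates, scored against plate mean and spread of sample wells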;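 also: positive z means more ATP and so rescue of galactose-driven cybrid death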). As to conditions: complex I mutant cybrid cells, 72 h, stronger effect = higher value.
The nature of experiment [5]: survival rescue of mitochondrial mutant cells in low glucose, primary screen, MELAS cybrids, Rieske KO mouse fibroblasts, CellTiter-Glo (AID 1508586;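 active = mean z-score across replicates of 1.96 or higher in either the MELAS or the Rieske mutant cell line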;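 also: z relative to plate mean and SD of compound and empty wells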).
For experiment [6], the target named is Mitogen-activated protein kinase 7 (Homo sapiens) (UniProt Q13164). Kind of experiment: ERK5 transactivation activators in reporter cells, primary screen, cell-based, HTS (AID 1508626;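 active = luciferase signal above three times the same-plate solvent-only control wells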;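 also: luciferase driven by Gal4-ERK5 fusion binding five Gal4 sites before minimal TATA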). As to conditions: HeLa Gal4-ERK5 transactivation, 18 h, at 5 µM, stronger effect = higher value.
Sequence of Mitogen-activated protein kinase 7 (Homo sapiens) (Q13164 whole entry, looked up, the tested form may be a part): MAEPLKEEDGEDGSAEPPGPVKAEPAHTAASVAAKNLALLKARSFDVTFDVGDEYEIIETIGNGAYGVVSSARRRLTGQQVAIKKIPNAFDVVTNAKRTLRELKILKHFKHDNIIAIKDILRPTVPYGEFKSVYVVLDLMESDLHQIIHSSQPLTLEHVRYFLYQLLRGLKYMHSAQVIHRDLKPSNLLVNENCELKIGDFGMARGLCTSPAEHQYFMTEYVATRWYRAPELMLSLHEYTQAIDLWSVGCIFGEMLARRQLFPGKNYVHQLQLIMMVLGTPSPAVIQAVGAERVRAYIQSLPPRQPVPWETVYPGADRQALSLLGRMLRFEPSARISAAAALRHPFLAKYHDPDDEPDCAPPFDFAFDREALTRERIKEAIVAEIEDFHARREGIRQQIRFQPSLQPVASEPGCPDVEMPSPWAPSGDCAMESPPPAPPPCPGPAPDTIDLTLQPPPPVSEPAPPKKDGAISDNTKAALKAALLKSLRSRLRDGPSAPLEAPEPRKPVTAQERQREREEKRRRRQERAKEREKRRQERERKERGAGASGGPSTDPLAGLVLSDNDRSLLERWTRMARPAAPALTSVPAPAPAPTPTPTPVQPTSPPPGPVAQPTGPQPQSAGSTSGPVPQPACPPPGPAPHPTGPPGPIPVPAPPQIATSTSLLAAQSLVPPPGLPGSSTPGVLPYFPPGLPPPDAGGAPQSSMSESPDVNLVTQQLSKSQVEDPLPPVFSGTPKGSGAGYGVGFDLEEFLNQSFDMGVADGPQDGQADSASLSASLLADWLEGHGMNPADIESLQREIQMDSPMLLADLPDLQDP
The mark [7] stands for this setting: stronger effect = lower value, cell number ratio, induced over uninduced.
Where [8] appears, read: measured here: relative caspase fold change +Dox/-Dox.
Where [9] appears, read: measured here: total cells with miR-34 induction, stronger effect = lower value.
[10] abbreviates: measured here: total cells without miR-34 induction.
Where [11] appears, read: MELAS cybrid survival, CellTiter-Glo 48 h, stronger effect = higher value.
[12] abbreviates: Rieske KO mouse fibroblast survival, CellTiter-Glo 72 h.

Where “and” joins values, the source holds several entries; their conditions need not be identical. Equal entries are not always repeated. Calls of active or inactive are those of the source.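 The calls were made as follows, unless noted: active = compounds whose cell count with miR-34 switched on is under 0.7 times the count with it off; inactive = the rest.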

On to `CC(C(=O)O)c1ccc(CC2CCCC2=O)cc1` (stereo not drawn), for which the fold change in experiment [1] (setting [7]) was 1.07 (inactive) and 1 (inactive); in experiment [1] (setting [8]), 0.862 and 2.11. The cell count in experiment [1] (setting [9]) was 11000 and 10200; in experiment [1] (setting [10]), 10200. Besides, in experiment [2], the outcome was inactive. In experiment [3], the remaining NAD is 10 nM (inactive). For the same compound, the z-score in experiment [4] was 0.695 (inactive) and 0.805 (inactive).

In the case of `CCOc1ccc2nc3cc(N)ccc3c(N)c2c1`, the fold change in experiment [1] (setting [7]) was 0.785 (inactive) and 0.928 (inactive); in experiment [1] (setting [8]), 2.5 and 0.759. In addition, the cell count is 3210 and 7370 in experiment [1] (setting [9]); 4090 and 7950 in experiment [1] (setting [10]). In addition, the z-score in experiment [5] (setting [11]) was 7.85 (active); in experiment [5] (setting [12]) it was 4.68. In experiment [3], the remaining NAD was 10 nM (inactive). In addition, the luciferase signal in experiment [6] was 32 AU (inactive).

As for `CCN(CC)CCNC(=O)c1ccc(NC(C)=O)cc1`, the fold change is 1.04 (inactive) and 0.905 (inactive) in experiment [1] (setting [7]); 1.99 and 4.44 in experiment [1] (setting [8]). Moreover, the cell count was 10300 and 12600 in experiment [1] (setting [9]); 9910 and 14000 in experiment [1] (setting [10]). For the same compound, the outcome in experiment [2] was inactive. Moreover, the remaining NAD in experiment [3] is 10 nM (inactive). In experiment [6], the luciferase signal is 32 AU (inactive). For the same compound, in experiment [4], the z-score is 0.34 (inactive).

Take `CN1CCC(OC(c2ccccc2)c2ccccc2)CC1`: the fold change in experiment [1] (setting [7]) was 0.843 (inactive) and 0.871 (inactive); in experiment [1] (setting [8]), 1.44 and 0.876. Further, the cell count is 8640 and 11300 in experiment [1] (setting [9]); 10200 and 13000 in experiment [1] (setting [10]). Further, the z-score was 0.35 (inactive) in experiment [5] (setting [11]) and 0.809 in experiment [5] (setting [12]). The remaining NAD in experiment [3] is 10 nM (inactive). In addition, in experiment [6], the luciferase signal is 32 AU (inactive).

Take `CC[N+](C)(C)Cc1ccccc1Br`: the fold change in experiment [1] (setting [7]) was 0.896 (inactive); in experiment [1] (setting [8]), 1.09. Further, the cell count was 8620 in experiment [1] (setting [9]) and 9630 in experiment [1] (setting [10]). Moreover, the z-score is 0.582 (inactive) in experiment [5] (setting [11]) and 0.0274 in experiment [5] (setting [12]).

`C[n+]1cc2c3c(ccc2c2ccc4cc5c(cc4c21)OCO5)OCO3`: the fold change in experiment [1] (setting [7]) was 0.823 (inactive) and 1.84 (inactive) and 1.11 (inactive); in experiment [1] (setting [8]), 0.926 and 0.714 and 1.64. The cell count in experiment [1] (setting [9]) is 552 and 933 and 1830; in experiment [1] (setting [10]), 672 and 507 and 1640. The result in experiment [2] was inactive. Also, the remaining NAD in experiment [3] is 10 nM (inactive). Besides, the luciferase signal in experiment [6] is 84 AU (inactive). In addition, the z-score in experiment [4] is -1.38 (inactive).

With `CCN(CC)CCOC(=O)C(Cc1cccc2ccccc12)CC1CCCO1` (stereo not drawn), the fold change in experiment [1] (setting [7]) is 0.845 (inactive) and 0.836 (inactive); in experiment [1] (setting [8]), 1.23 and 5.94. For the same compound, the cell count is 9000 and 10700 in experiment [1] (setting [9]); 10700 and 12800 in experiment [1] (setting [10]). Moreover, the z-score is 0.101 (inactive) in experiment [5] (setting [11]) and -0.0853 in experiment [5] (setting [12]). For the same compound, in experiment [3], the remaining NAD was 10 nM (inactive). For the same compound, in experiment [6], the luciferase signal was 36 AU (inactive).

As to `NC/C=C/C(=O)O`, the fold change was 1.01 (inactive) in experiment [1] (setting [7]) and 1.35 in experiment [1] (setting [8]). Besides, the cell count in experiment [1] (setting [9]) is 10300; in experiment [1] (setting [10]), 10200. Moreover, the outcome in experiment [2] was inactive. Moreover, the luciferase signal in experiment [6] was 96 AU (inactive). For the same compound, the z-score in experiment [4] was 0.575 (inactive).

For the compound `Cc1cc(N)c2ccccc2[n+]1CCCCCCCCCC[n+]1c(C)cc(N)c2ccccc21`, the fold change was 1.04 (inactive) and 0.959 (inactive) in experiment [1] (setting [7]); 1.28 and 1.58 in experiment [1] (setting [8]). Besides, the cell count is 1900 and 2180 in experiment [1] (setting [9]); 1830 and 2270 in experiment [1] (setting [10]). Besides, the call in experiment [2] was inactive. The z-score in experiment [5] (setting [11]) was -3.39 (inactive); in experiment [5] (setting [12]), -2.46; in experiment [4], -1.04 (inactive). For the same compound, the remaining NAD in experiment [3] was 10 nM (inactive).

Turning to `O=C(O)CCCC[C@@H]1SC[C@@H]2NC(=O)N[C@@H]21`, the fold change in experiment [1] (setting [7]) is 0.845 (inactive); in experiment [1] (setting [8]) it was 1.66. In addition, the cell count was found to be 8760 in experiment [1] (setting [9]) and 10400 in experiment [1] (setting [10]). The values for the z-score in experiment [5] (setting [11]) and in experiment [5] (setting [12]) were -0.325 (inactive) and -0.214, respectively. For the same compound, the remaining NAD in experiment [3] was 10 nM (inactive). Besides, the luciferase signal in experiment [6] was 256 AU (inactive).

Turning to `C[C@](N)(Cc1ccc(O)cc1)C(=O)O`, the fold change is 1.06 (inactive) in experiment [1] (setting [7]) and 0.881 in experiment [1] (setting [8]). In addition, the cell count in experiment [1] (setting [9]) was 10300; in experiment [1] (setting [10]) it was 9680. In addition, the call in experiment [2] was inactive. The luciferase signal in experiment [6] was 60 AU (inactive). The z-score in experiment [4] is 0.71 (inactive).

Consider `CCOC(=O)n1ccn(C)c1=S`, for which the fold change in experiment [1] (setting [7]) is 0.866 (inactive) and 0.865 (inactive); in experiment [1] (setting [8]) it was 1.28 and 0.473. The cell count in experiment [1] (setting [9]) is 8700 and 8400; in experiment [1] (setting [10]), 10100 and 9710. Moreover, the z-score in experiment [5] (setting [11]) was -0.0629 (inactive) and 0.57 (inactive); in experiment [5] (setting [12]), -0.122 and 0.0161. Further, in experiment [3], the remaining NAD is 10 nM (inactive).

In the case of `NCCCC(=O)O`, the fold change in experiment [1] (setting [7]) was 1.09 (inactive); in experiment [1] (setting [8]) it was 1.86. Further, the cell count in experiment [1] (setting [9]) is 10000; in experiment [1] (setting [10]) it was 9160. The compound was classed as inactive in experiment [2]. Besides, in experiment [3], the remaining NAD is 10 nM (inactive). Besides, the luciferase signal in experiment [6] is 56 AU (inactive). Besides, the z-score in experiment [4] was 0.26 (inactive).

Consider `CCN1CCC[C@H]1CNC(=O)c1cc(S(N)(=O)=O)ccc1OC`, for which the fold change in experiment [1] (setting [7]) is 1.01 (inactive) and 0.997 (inactive) and 0.936 (inactive); in experiment [1] (setting [8]) it was 1.51 and 0.827 and 1.56. Also, the cell count in experiment [1] (setting [9]) was 10700 and 9240 and 9830; in experiment [1] (setting [10]), 10600 and 9270 and 10500. In addition, the call in experiment [2] was inactive. The z-score was 0.469 (inactive) in experiment [5] (setting [11]); 0.62 in experiment [5] (setting [12]); 0.65 (inactive) and 0.075 (inactive) and 0.505 (inactive) in experiment [4].

Regarding `CCN1CCC[C@H]1CNC(=O)c1c(O)c(Cl)cc(Cl)c1OC`, the fold change is 1 (inactive) and 0.9 (inactive) and 0.875 (inactive) in experiment [1] (setting [7]); 1.23 and 0.728 and 0.77 in experiment [1] (setting [8]). The cell count in experiment [1] (setting [9]) is 9930 and 9080 and 9820; in experiment [1] (setting [10]) it was 9900 and 10100 and 11200. Moreover, in experiment [2], the result was inactive. Besides, the z-score is -0.782 (inactive) and -0.532 (inactive) in experiment [5] (setting [11]); -0.0598 and -0.803 in experiment [5] (setting [12]); 0.525 (inactive) and -0.165 (inactive) and 0.41 (inactive) in experiment [4].

In the case of `CN(C)CC[C@@H](c1ccc(Br)cc1)c1ccccn1`, the fold change was 0.946 (inactive) in experiment [1] (setting [7]) and 1.72 in experiment [1] (setting [8]). The cell count is 9070 in experiment [1] (setting [9]) and 9580 in experiment [1] (setting [10]). Besides, in experiment [2], the call was inactive. In experiment [4], the z-score was -0.265 (inactive).

As for `NS(=O)(=O)c1cc2c(cc1Cl)NC(C1CC3C=CC1C3)NS2(=O)=O` (stereo not drawn), the fold change in experiment [1] (setting [7]) was 0.998 (inactive) and 0.957 (inactive) and 0.847 (inactive); in experiment [1] (setting [8]) it was 1.34 and 0.752 and 2.93. Further, the cell count in experiment [1] (setting [9]) was 9070 and 9210 and 11400; in experiment [1] (setting [10]), 9090 and 9620 and 13400. The outcome in experiment [2] was inactive. Also, the luciferase signal in experiment [6] was 84 AU (inactive). Besides, the z-score in experiment [4] was 0.71 (inactive) and 0.55 (inactive).
